According to the supplement of paper PMC10849652:
Of roughly 7,900 targets only a part is listed; those with a hit were picked by preference. About 0.6% of all pairs of compound and target were hits. A number with no mark means an inactive call.

Key:
Assay in all cases: log2 fold change, soluble protein after heating vs DMSO (PISA); higher = thermal stabilisation; K562 cells, 10 uM, 30 min; active = over 0.2 and 3.5 SD of the protein, either way, in both replicates (recomputed)
[1] = compound: COC1=CC=C(C=C1)CN2C=CC3=C2C=C(C=C3)C(=O)NO
How it was run: (§1)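 K562 cells (2×10^6 cells/mL) were treated with 10 μM compound for 30 min, and aliquots were heated for 3 min over 48°C-58°C. Pooled aliquots were extracted in PBS with 0.5% NP-40 at 4°C, and the supernatant after 21,000xg for 90 min was measured by TMTpro 16plex LC-MS/MS with channel sums equalised. Reported thermal stability, relative to control samples and from duplicates, is a log2 fold change.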

filanesib = compound: CON(C)C(=O)N1N=C(c2cc(F)ccc2F)S[C@@]1(CCCN)c1ccccc1 [filanesib]
How it was run: as §1

zotarolimus = compound: CO[C@H]1C[C@@H]2CC[C@@H](C)[C@@](O)(O2)C(=O)C(=O)N2CCCC[C@H]2C(=O)O[C@H]([C@H](C)C[C@@H]2CC[C@H](n3cnnn3)[C@H](OC)C2)CC(=O)[C@H](C)/C=C(\C)[C@@H](O)[C@@H](OC)C(=O)[C@H](C)C[C@H](C)/C=C/C=C/C=C/1C [zotarolimus]
How it was run: as §1

idasanutlin = compound: COc1cc(C(=O)O)ccc1NC(=O)[C@@H]1N[C@@H](CC(C)(C)C)[C@](C#N)(c2ccc(Cl)cc2F)[C@H]1c1cccc(Cl)c1F [idasanutlin]
How it was run: as §1

alisertib = compound: COc1cc(Nc2ncc3c(n2)-c2ccc(Cl)cc2C(c2c(F)cccc2OC)=NC3)ccc1C(=O)O [alisertib]
How it was run: as §1

[2] = compound: COc1cc2nc(-c3cc(F)ccc3O)nc(N[C@@H]3CNC[C@H]3C(C)(C)O)c2cc1OC
How it was run: as §1

gefitinib = compound: COc1cc2ncnc(Nc3ccc(F)c(Cl)c3)c2cc1OCCCN1CCOCC1 [gefitinib]
How it was run: as §1

[3] = compound: COc1cccc2cc(-c3nc([C@H]4CC[C@H](C(=O)O)CC4)n4ncnc(N)c34)[nH]c12
How it was run: as §1

lapatinib = compound: CS(=O)(=O)CCNCc1ccc(-c2ccc3ncnc(Nc4ccc(OCc5cccc(F)c5)c(Cl)c4)c3c2)o1 [lapatinib]
How it was run: as §1

pictilisib = compound: CS(=O)(=O)N1CCN(Cc2cc3nc(-c4cccc5[nH]ncc45)nc(N4CCOCC4)c3s2)CC1 [pictilisib]
How it was run: as §1

[4] = compound: CS(=O)(=O)c1ccc(-c2cnc(N)c(C(=O)Nc3ccccc3)n2)cc1
How it was run: as §1

crizotinib = compound: C[C@@H](Oc1cc(-c2cnn(C3CCNCC3)c2)cnc1N)c1c(Cl)ccc(F)c1Cl [crizotinib]
How it was run: as §1

[5] = compound: C[C@@H]1COCCN1C2=NC(=NC(=C2)C3(CC3)S(=O)(=O)C)C4=C5C=CNC5=CC=C4
How it was run: as §1

[6] = compound: C[C@H](C1=CC=C(C=C1)C(=O)NC2=C3C=CNC3=NC=C2)N
How it was run: as §1

duvelisib = compound: C[C@H](Nc1ncnc2nc[nH]c12)c1cc2cccc(Cl)c2c(=O)n1-c1ccccc1 [duvelisib]
How it was run: as §1

gandotinib = compound: Cc1cc(Nc2cc(CN3CCOCC3)c3nc(C)c(Cc4ccc(Cl)cc4F)n3n2)n[nH]1 [gandotinib]
How it was run: as §1

tozasertib = compound: Cc1cc(Nc2cc(N3CCN(C)CC3)nc(Sc3ccc(NC(=O)C4CC4)cc3)n2)n[nH]1 [tozasertib]
How it was run: as §1

[7] = compound: Cc1cc(SCc2sc(-c3ccc(C(F)(F)F)cc3)nc2C)ccc1OCC(=O)O
How it was run: as §1

doramapimod = compound: Cc1ccc(-n2nc(C(C)(C)C)cc2NC(=O)Nc2ccc(OCCN3CCOCC3)c3ccccc23)cc1 [doramapimod]
How it was run: as §1

ispinesib = compound: Cc1ccc(C(=O)N(CCCN)[C@@H](c2nc3cc(Cl)ccc3c(=O)n2Cc2ccccc2)C(C)C)cc1 [ispinesib]
How it was run: as §1

UniProt Q15111, sequence (Q15111 whole entry, looked up): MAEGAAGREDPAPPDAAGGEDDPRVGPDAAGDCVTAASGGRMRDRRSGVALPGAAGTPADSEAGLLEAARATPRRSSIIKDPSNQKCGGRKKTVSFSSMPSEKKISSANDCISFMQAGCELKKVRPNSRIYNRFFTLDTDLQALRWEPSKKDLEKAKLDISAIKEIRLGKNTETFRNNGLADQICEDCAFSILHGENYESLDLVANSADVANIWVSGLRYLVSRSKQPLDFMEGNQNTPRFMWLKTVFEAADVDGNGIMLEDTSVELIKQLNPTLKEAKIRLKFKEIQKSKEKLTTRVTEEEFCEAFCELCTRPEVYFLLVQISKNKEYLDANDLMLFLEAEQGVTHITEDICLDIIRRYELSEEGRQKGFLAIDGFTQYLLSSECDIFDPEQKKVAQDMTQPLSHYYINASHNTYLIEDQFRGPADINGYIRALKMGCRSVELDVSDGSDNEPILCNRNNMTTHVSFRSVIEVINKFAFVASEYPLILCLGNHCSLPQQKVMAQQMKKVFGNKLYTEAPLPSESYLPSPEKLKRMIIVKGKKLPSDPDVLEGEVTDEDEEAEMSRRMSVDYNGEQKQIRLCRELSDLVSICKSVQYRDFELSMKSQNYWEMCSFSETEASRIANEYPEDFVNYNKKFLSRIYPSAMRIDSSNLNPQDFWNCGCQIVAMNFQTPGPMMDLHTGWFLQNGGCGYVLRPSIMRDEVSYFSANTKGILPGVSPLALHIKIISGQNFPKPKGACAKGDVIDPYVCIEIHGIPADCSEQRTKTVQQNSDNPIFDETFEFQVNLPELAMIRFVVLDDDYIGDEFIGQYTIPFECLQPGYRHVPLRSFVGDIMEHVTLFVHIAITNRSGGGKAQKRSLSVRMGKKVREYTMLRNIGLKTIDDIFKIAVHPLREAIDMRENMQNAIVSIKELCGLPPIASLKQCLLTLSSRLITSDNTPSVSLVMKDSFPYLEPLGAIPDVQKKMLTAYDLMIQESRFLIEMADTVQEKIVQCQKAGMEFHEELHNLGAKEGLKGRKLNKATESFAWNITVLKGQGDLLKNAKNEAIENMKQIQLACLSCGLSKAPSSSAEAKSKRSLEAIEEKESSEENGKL
UniProt O00329, sequence (O00329 whole entry, looked up): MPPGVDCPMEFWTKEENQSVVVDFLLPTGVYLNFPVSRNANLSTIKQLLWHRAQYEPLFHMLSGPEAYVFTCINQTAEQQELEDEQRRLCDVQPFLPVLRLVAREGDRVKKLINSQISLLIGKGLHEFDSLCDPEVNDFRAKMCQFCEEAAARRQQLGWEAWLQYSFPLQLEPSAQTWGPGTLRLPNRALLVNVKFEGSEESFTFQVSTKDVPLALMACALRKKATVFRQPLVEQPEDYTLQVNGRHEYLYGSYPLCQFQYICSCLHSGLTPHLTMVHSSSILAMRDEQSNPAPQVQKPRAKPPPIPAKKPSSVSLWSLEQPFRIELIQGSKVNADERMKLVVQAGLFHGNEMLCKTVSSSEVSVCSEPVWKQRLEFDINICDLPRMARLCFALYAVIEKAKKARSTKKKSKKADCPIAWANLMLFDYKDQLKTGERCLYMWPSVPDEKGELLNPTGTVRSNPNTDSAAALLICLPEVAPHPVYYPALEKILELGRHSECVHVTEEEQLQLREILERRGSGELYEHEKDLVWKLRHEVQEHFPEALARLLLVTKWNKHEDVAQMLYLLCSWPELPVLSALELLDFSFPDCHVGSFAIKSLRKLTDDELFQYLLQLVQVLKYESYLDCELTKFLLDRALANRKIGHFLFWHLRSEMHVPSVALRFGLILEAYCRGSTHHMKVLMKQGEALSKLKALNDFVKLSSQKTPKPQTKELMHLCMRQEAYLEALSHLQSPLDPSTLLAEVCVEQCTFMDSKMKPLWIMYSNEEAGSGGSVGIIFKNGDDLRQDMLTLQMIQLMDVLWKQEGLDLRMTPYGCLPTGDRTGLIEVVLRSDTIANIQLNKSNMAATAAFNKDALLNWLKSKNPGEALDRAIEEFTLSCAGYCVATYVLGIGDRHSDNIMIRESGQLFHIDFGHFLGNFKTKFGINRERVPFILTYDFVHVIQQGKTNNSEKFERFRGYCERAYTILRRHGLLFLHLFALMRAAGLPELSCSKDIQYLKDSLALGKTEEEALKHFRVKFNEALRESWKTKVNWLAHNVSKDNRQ
UniProt Q9H0R6, sequence (Q9H0R6 whole entry, looked up): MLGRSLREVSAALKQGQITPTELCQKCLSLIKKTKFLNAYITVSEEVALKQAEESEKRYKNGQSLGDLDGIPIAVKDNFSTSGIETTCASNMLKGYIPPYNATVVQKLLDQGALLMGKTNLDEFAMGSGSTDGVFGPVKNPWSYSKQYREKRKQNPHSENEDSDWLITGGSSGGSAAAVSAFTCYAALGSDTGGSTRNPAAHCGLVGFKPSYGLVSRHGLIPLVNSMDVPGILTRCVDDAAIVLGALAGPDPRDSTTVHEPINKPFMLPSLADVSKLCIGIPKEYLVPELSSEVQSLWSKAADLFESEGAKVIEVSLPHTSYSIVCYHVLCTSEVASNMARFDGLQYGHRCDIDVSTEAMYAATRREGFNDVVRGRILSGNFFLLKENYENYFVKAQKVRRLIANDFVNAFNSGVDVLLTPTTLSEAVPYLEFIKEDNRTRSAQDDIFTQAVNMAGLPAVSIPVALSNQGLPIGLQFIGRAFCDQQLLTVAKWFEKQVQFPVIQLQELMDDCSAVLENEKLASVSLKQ
UniProt Q15004, sequence (Q15004 whole entry, looked up): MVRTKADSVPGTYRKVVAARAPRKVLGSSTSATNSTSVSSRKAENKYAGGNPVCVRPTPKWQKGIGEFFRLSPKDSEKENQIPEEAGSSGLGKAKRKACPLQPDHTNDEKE
UniProt Q86T03, sequence (Q86T03 whole entry, looked up): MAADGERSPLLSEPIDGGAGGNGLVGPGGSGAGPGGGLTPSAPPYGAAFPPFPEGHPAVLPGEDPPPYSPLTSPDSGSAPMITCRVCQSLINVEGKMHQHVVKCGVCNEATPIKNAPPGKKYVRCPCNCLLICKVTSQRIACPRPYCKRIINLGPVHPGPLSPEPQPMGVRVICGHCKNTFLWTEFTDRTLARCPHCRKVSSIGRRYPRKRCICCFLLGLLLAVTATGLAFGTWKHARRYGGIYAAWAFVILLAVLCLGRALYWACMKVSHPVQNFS
UniProt O60678, sequence (O60678 whole entry, looked up): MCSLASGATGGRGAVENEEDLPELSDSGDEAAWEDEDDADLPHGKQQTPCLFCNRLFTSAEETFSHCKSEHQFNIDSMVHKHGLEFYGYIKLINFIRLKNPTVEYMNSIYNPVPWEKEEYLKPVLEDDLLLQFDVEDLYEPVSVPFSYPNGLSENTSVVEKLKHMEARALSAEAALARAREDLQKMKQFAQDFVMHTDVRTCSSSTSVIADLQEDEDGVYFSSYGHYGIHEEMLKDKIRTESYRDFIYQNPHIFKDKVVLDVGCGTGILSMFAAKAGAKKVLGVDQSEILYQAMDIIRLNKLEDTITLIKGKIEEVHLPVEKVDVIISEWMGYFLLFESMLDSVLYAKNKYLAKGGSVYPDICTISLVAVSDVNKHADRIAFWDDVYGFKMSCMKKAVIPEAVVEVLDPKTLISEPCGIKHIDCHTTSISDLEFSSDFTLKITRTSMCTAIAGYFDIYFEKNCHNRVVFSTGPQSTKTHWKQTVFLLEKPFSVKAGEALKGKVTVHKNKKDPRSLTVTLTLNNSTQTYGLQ
UniProt P50897, sequence (P50897 whole entry, looked up): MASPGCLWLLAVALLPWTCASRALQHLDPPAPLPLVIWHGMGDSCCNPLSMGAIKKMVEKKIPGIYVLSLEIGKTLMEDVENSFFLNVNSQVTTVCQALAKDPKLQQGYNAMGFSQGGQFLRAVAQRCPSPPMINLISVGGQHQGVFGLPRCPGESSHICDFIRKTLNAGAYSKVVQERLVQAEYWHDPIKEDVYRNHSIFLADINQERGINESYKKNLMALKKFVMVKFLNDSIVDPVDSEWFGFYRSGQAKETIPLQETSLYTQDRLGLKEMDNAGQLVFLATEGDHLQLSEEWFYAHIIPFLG
UniProt Q15185, sequence (Q15185 whole entry, looked up): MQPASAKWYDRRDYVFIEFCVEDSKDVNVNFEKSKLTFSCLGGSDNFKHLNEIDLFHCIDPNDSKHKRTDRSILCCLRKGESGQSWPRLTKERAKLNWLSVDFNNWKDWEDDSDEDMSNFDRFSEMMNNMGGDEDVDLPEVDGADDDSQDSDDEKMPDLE
UniProt Q9Y244, sequence (Q9Y244 whole entry, looked up): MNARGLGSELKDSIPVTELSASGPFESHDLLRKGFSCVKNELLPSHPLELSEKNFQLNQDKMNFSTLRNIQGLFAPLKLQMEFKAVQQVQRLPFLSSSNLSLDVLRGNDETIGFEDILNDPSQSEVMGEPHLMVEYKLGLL
UniProt O43395, sequence (O43395 whole entry, looked up): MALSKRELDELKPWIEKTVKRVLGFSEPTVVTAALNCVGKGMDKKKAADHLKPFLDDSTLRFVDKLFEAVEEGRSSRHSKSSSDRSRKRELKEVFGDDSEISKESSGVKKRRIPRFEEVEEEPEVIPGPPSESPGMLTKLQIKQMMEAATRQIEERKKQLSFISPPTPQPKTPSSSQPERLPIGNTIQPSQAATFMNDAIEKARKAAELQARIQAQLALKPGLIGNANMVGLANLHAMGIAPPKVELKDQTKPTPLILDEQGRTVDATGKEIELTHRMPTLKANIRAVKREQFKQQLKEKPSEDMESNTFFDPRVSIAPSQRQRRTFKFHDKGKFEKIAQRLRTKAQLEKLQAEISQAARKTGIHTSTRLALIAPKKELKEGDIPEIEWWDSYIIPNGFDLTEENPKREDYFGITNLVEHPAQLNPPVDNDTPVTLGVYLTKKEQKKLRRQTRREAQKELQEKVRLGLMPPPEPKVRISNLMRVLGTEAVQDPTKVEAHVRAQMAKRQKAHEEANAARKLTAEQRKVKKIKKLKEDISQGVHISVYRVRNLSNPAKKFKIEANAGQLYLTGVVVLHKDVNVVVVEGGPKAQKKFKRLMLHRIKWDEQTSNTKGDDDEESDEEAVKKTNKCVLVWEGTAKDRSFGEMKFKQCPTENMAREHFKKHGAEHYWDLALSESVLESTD

Row | Target | log2 fold change [1] | log2 fold change (filanesib) | log2 fold change (zotarolimus) | log2 fold change (idasanutlin) | log2 fold change (alisertib) | log2 fold change [2] | log2 fold change (gefitinib) | log2 fold change [3] | log2 fold change (lapatinib) | log2 fold change (pictilisib) | log2 fold change [4] | log2 fold change (crizotinib) | log2 fold change [5] | log2 fold change [6] | log2 fold change (duvelisib) | log2 fold change (gandotinib) | log2 fold change (tozasertib) | log2 fold change [7] | log2 fold change (doramapimod) | log2 fold change (ispinesib)
1 | PIP4P1 isoform 2 (UniProt Q86T03) | 0.089 | -0.32 (active) | 0.004 | 0.002 | 0.032 | -0.072 | -0.018 | -0.058 | 0.06 | -0.061 | 0.021 | -0.395 (active) | -0.123 | 0.086 | -0.085 | 0.107 | 0.021 | -0.048 | -0.025 | -0.353 (active)
2 | QRSL1 (UniProt Q9H0R6) | -0.01 | -0.087 | -0.028 | -0.128 | 0.022 | -0.005 | -0.007 | 0.017 | 0.003 | 0.06 | 0.046 | -0.04 | 0.212 (active) | -0.023 | 0.033 | 0.082 | -0.025 | 0.024 | -0.015 | -0.049
3 | PMPCA (UniProt Q10713) | -0.041 | 0.013 | 0.035 | -0.1 | -0.089 | -0.02 | 0.043 | 0.009 | -0.023 | 0.018 | 0.006 | -0.014 | 0.033 | -0.07 | 0.055 | -0.076 | -0.022 | -0.011 | 0.028 | -0.043
4 | PRMT3 (UniProt O60678) | 0.026 | -0.099 | 0.008 | -0.017 | -0.005 | 0.098 | -0.122 | -0.111 | 0.013 | 0.048 | -0.067 | -0.137 | -0.002 | -0.058 | -0.028 | -0.156 | 0.002 | 0.111 | -0.037 | -0.02
5 | POMP (UniProt Q9Y244) | 0.175 | 0.082 | 0.012 | 0.115 | -0.153 | -0.016 | 0.076 | -0.03 | -0.022 | 0.031 | -0.086 | -0.059 | -0.023 | -0.076 | 0.055 | 0.027 | 0.001 | -0.245 | -0.143 | 0.108
6 | PPT1 (UniProt P50897) | 0.021 | -0.241 (active) | -0.043 | 0.005 | -0.041 | -0.041 | -0.03 | 0.074 | -0.038 | 0.052 | 0.022 | -0.57 (active) | -0.008 | -0.029 | 0.023 | -0.018 | -0.012 | 0.023 | -0.004 | -0.394 (active)
7 | PECAM1 (UniProt P16284) | 0.018 | 0.114 | -0.002 | -0.029 | -0.053 | 0.025 | 0.02 | 0.063 | -0.021 | 0.12 | 0.086 | 0.145 | 0.157 | 0.034 | 0.08 | -0.001 | -0.105 | -0.03 | -0.025 | 0.099
8 | PCLAF (UniProt Q15004) | -0.115 | 0.158 | -0.172 | 0.066 | -0.035 | -0.018 | -0.057 | -0.162 | 0.033 | -0.015 | -0.175 | 0.027 | -0.19 | 0.052 | -0.022 | -0.07 | -0.03 | -0.097 | 0.022 | 0.079
9 | PFDN1 (UniProt O60925) | -0.048 | -0.007 | 0.091 | -0.024 | -0.042 | -0.125 | -0.002 | 0.026 | -0.047 | 0.014 | 0.018 | 0.069 | 0.264 | -0.115 | 0.175 | 0.029 | 0.072 | 0.081 | 0.018 | 0.277
10 | PRKAB1 (UniProt Q9Y478) | 0.024 | -0.022 | 0.07 | -0.223 | -0.105 | -0.034 | -0.024 | 0.05 | -0.049 | -0.063 | 0.013 | -0.252 (active) | 0.029 | -0.063 | 0.01 | -0.057 | -0.013 | 0.069 | 0.013 | -0.013
11 | PLCL1 (UniProt Q15111) | 0.048 | -0.036 | 0.09 | 0.062 | -0.107 |  | 0.118 | 0.229 |  | -0.073 | 0.112 | -0.03 | 0.074 | -0.263 |  | -0.14 | -0.015 |  | -0.08 | -0.162
12 | PIK3CD (UniProt O00329) | -0.016 | 0.029 | -0.098 | 0.105 |  | 0.02 |  |  | -0.018 |  | -0.019 | 0.009 | 0.034 | 0.14 | 0.233 |  | 0.049 | -0.11 | 0.042 | -0.029
13 | PRPF3 (UniProt O43395) | 0.18 | -0.038 | -0.048 | -0.029 | 0.031 | -0.07 | 0.06 | 0.072 | -0.02 | -0.022 | 0.009 | -0.025 | 0.114 | 0.193 | 0.053 | -0.067 | 0.007 | 0.174 | -0.024 | 0.025
14 | POLR2C (UniProt P19387) | -0.04 | 0.034 | -0.012 | -0.074 | 0.013 | -0.022 | -0.045 | 0.086 | 0.099 |  | 0.019 | 0.127 | -0.062 | 0.163 | 0.032 |  | 0.017 | 0.113 | 0.012 | 0.034
15 | PTGES3 (UniProt Q15185) | 0.23 | -0.091 | 0.055 | 0.004 | 0.016 | -0.044 | 0.044 | -0.038 | 0.007 | 0.027 | 0.047 | 0.066 | 0.068 | -0.101 | 0.03 | -0.049 | 0.063 | 0.086 | -0.118 | 0.015
16 | PTTG1 (UniProt O95997) | 0.011 | 0.052 | -0.077 | -0.011 | -0.022 | -0.156 | -0.048 | -0.058 | -0.013 | -0.07 | -0.093 | -0.012 | -0.085 | -0.044 | 0.068 | -0.108 | -0.015 | 0.021 | 0.076 | -0.034
17 | POLR1A (UniProt O95602) | 0.248 | 0.075 | -0.05 | 0.063 | -0.076 | -0.007 | 0.037 | -0.008 | 0.069 | 0.078 | 0.076 | -0.017 | -0.116 | 0.125 | 0.111 | -0.03 | -0.145 | 0.08 | 0.141 | -0.151
